“And” between values parts separate entries of the source, which are not always exact repeats. Identical values can stand only once. Results filed as inconclusive are left out. The source holds several records for some structures; these can differ, active in one and inactive in another. A number with no mark means an inactive call. The source made the active and inactive calls. Unless noted, calls follow the shape of the dose curve; as a rule, active = well fitted curve in the direction sought with a large enough effect; inconclusive = small, poorly fitted or top-dose-only effect, or another doubt; inactive = no such curve, though single readings can be large; an effect the other way counts as inactive or inconclusive.

Experiment [1] has as its target Cellular tumor antigen p53 (Homo sapiens) (UniProt P04637). In words: Primary qHTS for small molecule compounds that upregulate eGFP-tagged delta133p53alpha (in N-terminal) cells. (AID 2060322). Also: nearly all actives have a fitted effect of over 75% in size. Also: potency is read from the fitted curve at half-maximal effect.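 As to activation: 0% = DMSO vehicle and 100% = reference activator.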 As to conditions: NCI-H358 eGFP-delta133p53alpha fluorescence, 24 h; activation: hits give high values. In short, it runs like this:
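NCI-H358 cells pre-induced 24 h with 10 ng/ml doxycycline to express N-terminal eGFP-delta133p53alpha, then dosed 24 h at 37C without doxycycline; fixed, Hoechst-stained, GFP intensity by laser scanning cytometry, normalized to DMSO (0%) and 57.5 uM 5-azacytidine (100%).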

Experiment [2] concerns the target Aldehyde dehydrogenase, mitochondrial (Homo sapiens) (UniProt P05091). In words: qHTS for Inhibitors of the Aldehyde Dehydrogenase Family (ALDH2) Primary screen (AID 2061308).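 Also: plate controls were vehicle for no effect and reference inhibitor for full effect; nearly all actives have a fitted effect of over 55% in size.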 As to conditions: ALDH2 enzyme inhibition qHTS, 1536-well; series mostly up to 56 µM.
In experiment [3] the target is Retinaldehyde dehydrogenase 3 (Homo sapiens) (UniProt P47895). The experiment in a line: qHTS for Inhibitors of the Aldehyde Dehydrogenase Family (ALDH1A3) Primary screen (AID 2061315).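 Also: plate controls were DMSO vehicle for no effect and reference inhibitor for full effect.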 The settings on record: ALDH inhibition qHTS; series mostly up to 56 µM.
Experiment [4] is described as follows: BET inhibitor-based combinations targeting novel dependencies in MECOM-rearranged (r) AML: OCI-AML3 cell line (AID 2202232). Also: nearly all actives have a fitted effect of over 35% in size. Also: potency is read from the fitted curve at half-maximal effect. The settings on record: CellTiter-Glo luminescence, 48 h; Potency: OCI-AML3 viability; series mostly up to 46 µM. An outline of the steps:
(§1)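 Cells were plated at 500 per well and exposed to an 11-point dose series of each drug for 48 hr. Viability was measured by CellTiter-Glo luminescence, normalized to DMSO and empty-well controls, and summarized as AUC and per-cell-line Z-AUC.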

Experiment [5] is described as follows: BET inhibitor-based combinations targeting novel dependencies in MECOM-rearranged (r) AML: AML-191 cell line (AID 2202236; also: nearly all actives have a fitted effect of over 35% in size; also: potency is read from the fitted curve at half-maximal effect). The settings on record: AML-191 viability, CellTiter-Glo luminescence, 48 h; series mostly up to 46 µM. An outline of the steps:
as §1

Experiment [6] is described as follows: BET inhibitor-based combinations targeting novel dependencies in MECOM-rearranged (r) AML: AML-194 cell line (AID 2202237; also: nearly all actives have a fitted effect of over 40% in size; also: potency is read from the fitted curve at half-maximal effect). As to conditions: AML-194 (MECOM-r AML) viability, CellTiter-Glo, 48 h; series mostly up to 46 µM. An outline of the steps: as §1
Experiment [7] in a line: BET inhibitor-based combinations targeting novel dependencies in MECOM-rearranged (r) AML: MV-4-11 cell line (AID 2202233). Also: nearly all actives have a fitted effect of over 45% in size. Also: potency is read from the fitted curve at half-maximal effect. As to conditions: MV-4-11 AML viability, CellTiter-Glo luminescence, 48 h; series mostly up to 46 µM. An outline of the steps: (§2)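 Activity is given as area under the curve and as Z-AUC, mean-centred within each cell line. It comes from 11-point dose curves normalized to DMSO and empty wells. CellTiter-Glo luminescence was read after 48 hr drug exposure of 500 cells/well.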

The nature of experiment [8]: BET inhibitor-based combinations targeting novel dependencies in MECOM-rearranged (r) AML: HNT-34 cell line (AID 2202234). Also: nearly all actives have a fitted effect of over 35% in size. Also: potency is read from the fitted curve at half-maximal effect. As to conditions: HNT-34 AML viability, CellTiter-Glo luminescence, 48 h; series mostly up to 46 µM. An outline of the steps:
as §2

Experiment [9] in a line: BET inhibitor-based combinations targeting novel dependencies in MECOM-rearranged (r) AML: UCSD-AML1 cell line (AID 2202235). Also: nearly all actives have a fitted effect of over 40% in size. Also: potency is read from the fitted curve at half-maximal effect. As to conditions: UCSD-AML1 AML cells viability, CellTiter-Glo, 48 h; series mostly up to 46 µM. In short, it runs like this:
as §2

Experiment [10] addresses Aldehyde dehydrogenase, mitochondrial (Homo sapiens) (UniProt P05091). The experiment in a line: qHTS for Inhibitors of the Aldehyde Dehydrogenase Family (ALDH2) Validation screens (AID 2061302; active = well fitted inhibition curve with a large enough effect; title and protocol of this record describe different tests; also: potency is read from the fitted curve at half-maximal effect). The settings on record: ALDH inhibition qHTS; series mostly up to 42.6 µM.
Experiment [11] is described as follows: BET inhibitor-based combinations targeting novel dependencies in MECOM-rearranged (r) AML: SET-2 cell line (AID 2202231). Also: nearly all actives have a fitted effect of over 35% in size. Also: potency is read from the fitted curve at half-maximal effect.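 As to viability: plate controls were DMSO treated cells for no effect and wells without cells for full effect.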 The settings on record: SET-2 AML cells viability, CellTiter-Glo luminescence, 48 h; viability: hits give low values, concentration not given here. An outline of the steps:
as §1

For experiment [12], the target named is Retinaldehyde dehydrogenase 3 (Homo sapiens) (UniProt P47895). The experiment in a line: qHTS for Inhibitors of the Aldehyde Dehydrogenase Family (ALDH1A3) Validation screen (AID 2061312). Also: % is scaled to controls: 0 for no effect and ±100 for the full control effect; nearly all actives have a fitted effect of over 45% in size. As to conditions: ALDH1A3 enzyme inhibition qHTS validation, fluorescence; series mostly up to 84.7 µM.
Experiment [13] addresses Cellular tumor antigen p53 (Homo sapiens) (UniProt P04637). In words: Primary qHTS for small molecule compounds that upregulate eGFP-tagged delta133p53alpha (in C-terminal) cells. (AID 2060324).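 Also: 0% = DMSO wells and 100% = 57.5 µM 5-azacytidine.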 As to conditions: NCI-H358 delta133p53alpha-eGFP (C-terminal tag), GFP fluorescence imaging, 24 h; series mostly up to 57.5 µM. In short, it runs like this: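 NCI-H358 cells pre-induced 24 h with 100 ng/ml doxycycline to express delta133p53alpha-eGFP, then dosed in doxycycline-free medium for 24 h at 37C. Fixed, Hoechst-stained; GFP intensity by laser scanning cytometry, normalized to DMSO wells.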

Cellular tumor antigen p53 (Homo sapiens), sequence (P04637 whole entry, looked up): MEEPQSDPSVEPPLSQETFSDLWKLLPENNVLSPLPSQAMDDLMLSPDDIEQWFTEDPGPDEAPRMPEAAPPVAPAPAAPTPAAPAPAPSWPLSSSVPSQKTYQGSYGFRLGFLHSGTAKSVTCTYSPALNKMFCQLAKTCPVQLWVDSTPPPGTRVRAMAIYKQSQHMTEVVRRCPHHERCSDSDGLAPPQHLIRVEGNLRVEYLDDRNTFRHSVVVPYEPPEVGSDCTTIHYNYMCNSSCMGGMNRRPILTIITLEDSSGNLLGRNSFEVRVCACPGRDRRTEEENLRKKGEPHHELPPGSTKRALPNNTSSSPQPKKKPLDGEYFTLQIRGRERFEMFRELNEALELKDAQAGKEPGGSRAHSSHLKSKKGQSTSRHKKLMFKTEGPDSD

For `CS(=O)c1ccc(-c2nc(-c3ccc(F)cc3)c(-c3ccncc3)[nH]2)cc1` (stereo not drawn), the Potency in experiment [1] is 49.8 µM (active). Also, in experiment [1], the activation is -3.57%. Also, the Potency entry in experiment [2], in experiment [3], in experiment [4], in [5] and in experiment [6] was “inactive” in each case.

On to `O=C(O)c1ccc2c(c1)nc(Nc1cccc(Cl)c1)c1ccncc12`, for which the Potency is 23.9 µM (active) in [1]; 8.33 µM (active) in experiment [4]; 3.32 µM (active) in [7]; 2.63 µM (active) in experiment [8]; 5.9 µM (active) in experiment [9]; 7.42 µM (active) in experiment [5]. The Potency in experiment [6] is 7.42 µM (active). In [1], the activation is 37.3%. In addition, the Potency result in experiment [2] and in experiment [3] was “inactive” in each case.

With `CCOC(=O)Nc1ccc(NCc2ccc(F)cc2)nc1N`, the Potency is 2.19 µM (active) in experiment [1] and 5.01 µM (active) in experiment [10]. For the same compound, the activation in experiment [1] is -4.52% and 42.2%. In addition, the viability in [11] is 107%. Further, the Potency entry in experiment [8], in experiment [9], in [5] and in [6] was “inactive” in each case.

Take `Cc1nccn1CC1CCc2c(c3ccccc3n2C)C1=O` (stereo not drawn): in [1], the Potency is 34.7 µM (active). In experiment [1], the activation was 4.27% and -3.67%. Besides, the Potency entry in experiment [2] and in [3] was “inactive” in each case.

For the compound `Cc1ccnc(NS(=O)(=O)c2ccc(NC(=O)Nc3ccc(S(=O)(=O)Nc4nccc(C)n4)cc3)cc2)n1`, the Potency in [1] is 9.68 µM (active). In addition, the activation in experiment [1] was 21%. Further, the Potency entry in experiment [2], in experiment [3], in experiment [7], in [9], in [5] and in experiment [6] was “inactive” throughout. Further, the viability in experiment [11] was 112%.

As for `CCCCOc1c(C(=O)c2c(F)cc(C)cc2F)cnc2n[nH]cc12`, the Potency in [1] is 3.79 µM (active); in experiment [4] it was 2.09 µM (active); in experiment [7], 1.48 µM (active); in experiment [8], 2.95 µM (active); in [9] it was 2.35 µM (active); in experiment [5], 2.63 µM (active). Besides, the activation in [1] is 10.1%. The Potency entry in experiment [2] and in [3] was “inactive” in each case.

For the compound `C[C@]12CC[C@@H]3c4ccc(O)cc4CC[C@H]3[C@@H]1CC[C@@H]2OC(=O)CCC1CCCC1`, in experiment [1], the Potency was 30.9 µM (active). Also, in [1], the activation was 19.6%. The Potency entry in [2], in [12] and in experiment [3] was “inactive” throughout.

For the compound `COc1ccc(C2CC(c3ccccc3)=NN2c2ccc(S(N)(=O)=O)cc2)cc1` (stereo not drawn), the Potency in [1] was 21.7 µM (active). For the same compound, the activation in [1] is -16.2%. The Potency entry in experiment [2], in [12], in experiment [3], in [9], in experiment [5] and in experiment [6] was “inactive” in each case. Moreover, the viability in experiment [11] was 112%.

Consider `CC(C)n1nc(-c2cc3cc(O)ccc3[nH]2)c2c(N)ncnc21`, for which the Potency was 21.3 µM (active) in [1]; 1.86 µM (active) in experiment [4]; 0.417 µM (active) in [7]; 0.372 µM (active) in experiment [8]; 0.332 µM (active) in experiment [9]; 0.934 µM (active) in experiment [5]. Also, in experiment [6], the Potency was 0.417 µM (active). The activation in [1] was 17.6%. Moreover, in experiment [2], the Potency entry is “inactive”.

For the compound `CN1CCc2c(c3ccccc3n2Cc2ccc(C(=O)NO)cc2)C1`, the Potency was 34.3 µM (active) in [1]; 20.9 µM (active) in [11]; 20.9 µM (active) in experiment [4]; 20.9 µM (active) in experiment [7]; 9.34 µM (active) in experiment [8]; 20.9 µM (active) in [5]. In addition, in experiment [6], the Potency was 23.5 µM (active). For the same compound, the activation in [1] was 77.5%. Also, the Potency result in experiment [2] and in experiment [3] was “inactive” in each case.

On to `NS(=O)(=O)NCCNc1nonc1C(=Nc1ccc(F)c(Br)c1)NO`, for which, in [1], the Potency was 2.16 µM (active). For the same compound, the activation in experiment [1] was -6.33% and -3%. Further, the Potency result in [2], in experiment [3], in experiment [4], in experiment [7], in experiment [8] and in experiment [9] was “inactive” each time. For the same compound, the Potency entry in experiment [5] and in experiment [6] was “inactive” each time. Further, in experiment [11], the viability is 106%.

With `COc1cc(N2CCC(N3CCN(C)CC3)CC2)ccc1Nc1ncc(Cl)c(Nc2ccccc2S(=O)(=O)C(C)C)n1`, the Potency was 30.1 µM (active) in [1]; 18.6 µM (active) in [11]; 2.63 µM (active) in experiment [4]; 0.468 µM (active) in experiment [7]; 16.6 µM (active) in experiment [8]; 2.95 µM (active) in experiment [9]. Also, the Potency was 10.5 µM (active) in [5] and 16.6 µM (active) in [6]. Further, the activation in experiment [1] was 16.9%. For the same compound, the Potency entry in experiment [2] is “inactive”.

With `CNC(=O)CN1CCC(Oc2cc3c(Nc4cccc(Cl)c4F)ncnc3cc2OC)CC1`, the figures for the Potency in [1], in experiment [8] and in [9] were 13.7 µM (active), 16.6 µM (active) and 20.9 µM (active), respectively. For the same compound, the activation in experiment [1] is 14.3%. Moreover, the Potency entry in [2], in experiment [3], in experiment [5] and in [6] was “inactive” each time. Also, in [11], the viability was 107%.

Consider `CN1c2ccccc2C(=O)N2CCc3c([nH]c4ccccc34)C21` (stereo not drawn), for which the Potency in experiment [1] was 2.69 µM (active); in experiment [11], 5.25 µM (active); in [4] it was 2.95 µM (active); in experiment [7], 3.32 µM (active); in experiment [8], 1.86 µM (active); in [9], 1.66 µM (active). Moreover, the Potency in [6] is 1.32 µM (active). Also, the activation in [1] was -3.8%. For the same compound, the Potency result in experiment [2] and in experiment [3] was “inactive” in each case.

Regarding `CCNC(=O)Nc1ccc2ncc(Nc3ccc(C)cc3)nc2n1`, the Potency in experiment [1] was 30.1 µM (active). The activation in experiment [1] is -1.61%. For the same compound, the Potency entry in [2] and in experiment [3] was “inactive” each time.

`N#C/C(=C\c1ccc(O)c(O)c1)C(=O)c1ccc(O)c(O)c1`: in experiment [1], the activation is -3.67%. Also, the Potency result in [13] was “inactive”.

On to `OCc1cc(C(O)CNCCCCCCOCCCCc2ccccc2)ccc1O` (stereo not drawn), for which, in experiment [1], the activation is 13.4% and 3.4%. Further, in [13], the Potency result is “inactive”.

Values taken from PubChem BioAssay (NCATS).
